# PfHsp90 yeast 2: growth inhibition of PfHsp90-expressing yeast, primary screen, antimalarial PfHsp90 inhibitor project, S. cerevisiae, BacTiter-Glo luminescence, single point, set 2 | BacTiter-Glo ATP, 48 h; yeast lacking PDR1 and PDR3 efflux regulators | inhibition, % at 9.4 µM | hit rate 0.32% among 310,000 | AID 504621, 2011;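 active = every replicate shows inhibition above about 80%, whatever the replicate mean, limit read from the data; inconclusive = mean inhibition reaches the set limit but some replicate falls short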;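 note: 0% = DMSO neutral controls and 100% = 20 µM radicicol positive controls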
# SKKanGAS inh: S. pyogenes SKKanGAS growth inhibitors in kanamycin, primary screen, streptokinase expression inhibitor project, SKKanGAS strain, BacTiter-Glo luminescence; 6 h; inhibition, % at 7.5 µM; hit rate 1.3% among 300,000;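 active = mean replicate score, as percent of positive control median, at least 50; inconclusive = mean below 50 but one replicate at or above 50; inactive = mean and every replicate below 50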;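 note: strain carries kanamycin resistance gene driven by streptokinase promoter and grows in 40 µg/ml kanamycin; loss of luminescence reflects streptokinase promoter inhibition or plain growth inhibition; 0% = median of DMSO wells and 100% = positive control at its reference dose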
# TIM10 inh: growth inhibitors of isogenic TIM10 control yeast, primary screen, counter-screen for tim10-1 yeast inhibitor project, luminescence, uHTS | S. cerevisiae TIM10 strain growth, BacTiter-Glo luminescence, 24 h | inhibition, % at 10 µM | hit rate 1.4% among 330,000;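 active = inhibition of 40% or more at the single tested concentration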;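 note: wild-type TIM10 isogenic control strain grown at permissive 25 °C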
# tim23-1 inh: growth inhibitors of tim23-1 mutant yeast, primary screen, luminescence, uHTS; S. cerevisiae tim23-1 growth, BacTiter-Glo luminescence, 24 h; inhibition, % at 20 µM; hit rate 1.3% among 330,000; AID 463212, 2010;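 active = growth inhibition of the mutant yeast at or above 50%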;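 note: temperature-sensitive mutant grown at 25 °C; plate controls were DMSO-treated mutant yeast for no effect and medium wells lacking yeast for full effect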
# tim10-1 inh: growth inhibitors of tim10-1 mutant yeast, primary screen, luminescence, uHTS | S. cerevisiae tim10-1 ts strain growth, BacTiter-Glo, 24 h | inhibition, % at 20 µM | hit rate 2.2% among 330,000 | AID 463190, 2010;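 active = inhibition of at least 40%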;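 note: mutant grown at 25 °C; 0% = DMSO wells with yeast and 100% = wells holding no yeast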
# Calb FLC: C. albicans growth inhibition with fluconazole, primary screen, CaCi-2 strain, Alamar Blue fluorescence; C. albicans CaCi-2 (fluconazole-resistant clinical isolate) + fluconazole, 48 h; growth inhibition, % (no concentration beside the values); hit rate 0.57% among 300,000; AID 1979, 2009;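 active = growth inhibition above about 58% in most replicates, limit read from the data, passing the limit was not always enough; inconclusive = exactly half the replicates above a set limit; inactive = most replicates below a set limit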;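 note: all wells also contain fluconazole at 8 µg/ml as a sub-toxic cotreatment; 0% = median of DMSO wells and 100% = median of geldanamycin control wells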
# tim23-1 confirm: tim23-1 mutant yeast growth inhibitors, confirmation, luminescence, single concentration. inhibition, % at 20 µM. hit rate 83% among 4,400. shares compounds with tim23-1 inh. S. cerevisiae tim23-1 growth, BacTiter-Glo luminescence, 24 h;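 active = inhibition above about 39% in either of two replicate wells at 20 µM, limit read from the data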;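 note: temperature-sensitive tim23-1 mutant grown at 25 °C; 0% = DMSO wells with yeast and 100% = medium wells without yeast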
# * = called active by the depositor; ? = inconclusive; nt = no result given. Rows were chosen to be rich in hits. Some 4.7% of all compounds tested hit in one or more screens of this group.
SMILES,PfHsp90 yeast 2,SKKanGAS inh,TIM10 inh,tim23-1 inh,tim10-1 inh,Calb FLC,tim23-1 confirm
Cc1ccc2[nH]cc(C(=O)CCl)c2c1,-25,11,36,58*,13,47,66*
Cc1nn(C)c(C(=O)N/N=C/c2cccc(Oc3ccccc3)c2)c1Br,nt,0,18,52*,38,-1,40*
O=C(/C=C/c1ccccc1)Oc1cccc2cccnc12,0,-2,13,54*,16,-7,43*
COc1cccc(/C=C/C(=O)c2ccc3c(c2)OCO3)c1OC,2,nt,33,53*,26,nt,54*
COc1ccc(-c2csc(Nc3cc(C)ccn3)n2)cc1OC,-20,8,18,94*,25,19,31
N#C/C(=C\c1ccc(O)cc1)C(=O)N1CCCC1,11,-6,5,19,-3,2,nt
CCOC(=O)c1cccnc1SCc1cc(=O)n2ccccc2n1,4,7,-5,71*,17,3,65*
CCc1cc(S(=O)(=O)N2CCN(C(=O)c3ccco3)CC2)ccc1OC,33,5,4,15,3,1,nt
C[C@@H]1C(c2ccccc2)=NN(c2ccccc2)[C@H]1C(=O)N1CCOC1=O,5,nt,11,54*,32,nt,33
N=c1oc2ccc([N+](=O)[O-])cc2cc1C(=O)NCc1ccccc1,-2,-3,15,59*,26,14,56*
Brc1cccc(-c2nc3cccnc3nc2-c2cccc(Br)c2)c1,-47,0,3,37,15,-2,nt
CCN(CC)CC(C)(C)C(=O)/C=C/c1ccc(/C=C/C(=O)C(C)(C)CN(CC)CC)cc1,-3,nt,nt,nt,nt,nt,nt
Clc1ccc2nc(-c3ccccc3)cn2c1,0,5,6,52*,-10,-10,24
COc1ccc(NS(=O)(=O)c2ccc(N3CCCC3)c(NC(=S)Nc3cccc(S(=O)(=O)N(C)C)c3)c2)cc1,nt,3,27,52*,23,5,78*
CCCC(=O)Nc1ccc(C=C(C(C)=O)C(C)=O)cc1,nt,41,36,27,34,-7,nt
Cc1[nH]n(-c2ccc([N+](=O)[O-])cc2)c(=O)c1C=NCCN1CCN(C(=O)c2ccc(F)cc2)CC1,-18,22,15,30,36,-21,nt
CCC(=O)Nc1nc(NCc2ccccc2OC)n(-c2ccccc2)n1,1,-1,-5,5,10,-5,nt
COc1ccc(N2CCC(CNC(=O)Nc3ccc(OC)cc3OC)C2)cc1 (stereo not drawn),-19,1,7,13,6,11,nt
NC(N)=NN=C1CCC(c2ccccc2)CC1 (stereo not drawn),-18,1,-1,0,-14,1,nt
COC(=O)c1ccc(NC(=O)CSc2nc(=O)n3cccc(C)c3n2)cc1,nt,-6,-9,72*,-15,7,53*
Cc1cccc(N=Nc2cnc(N)s2)c1,8,-5,22,52*,28,0,53*
CC(=O)Nc1cccc(-c2cn3ccc(C)cc3n2)c1,-37,3,3,4,-1,2,nt
O=C1ON=C(c2ccccc2)/C1=C/c1ccccc1,1,2,14,51*,20,9,39*
N=c1n(CCO)c2ccccc2n1CCOc1ccccc1,11,3,3,65*,-3,7,2
CC(C)c1ccc(S(=O)(=O)/N=C2\C=C(NS(=O)(=O)c3ccccc3)C(=O)c3ccccc32)cc1,-65,1,nt,nt,nt,38,nt
SMILES,PfHsp90 yeast 2,SKKanGAS inh,TIM10 inh,tim23-1 inh,tim10-1 inh,Calb FLC,tim23-1 confirm
CS/C(Nc1cc(Cl)ccc1Cl)=C(/C#N)C(=O)c1ccco1,-5,54*,25,59*,33,-6,52*
COc1ccc(OCC(=O)Nc2ccc(NC(=O)c3ccccc3Cl)c(OC)c2)cc1,-5,3,11,34,10,-3,nt
Oc1ccc2ccccc2c1C=Nc1ccccc1-c1nc2ccccc2[nH]1,5,9,15,52*,39,-1,47*
O=C(CC12CC3CC(CC(C3)C1)C2)N/N=C/c1ccc([N+](=O)[O-])o1,-20,-16,36,57*,38,0,37
COc1cc(Cl)c(S(=O)(=O)N2CCCC2)cc1Cl,21,-1,17,29,13,3,nt
COC(=O)c1cc(-c2ccc(C)o2)nc2ccccc12,-3,4,22,15,23,-14,nt
Cc1ccc(C2(c3noc(CN(C)CC4CCCCO4)n3)CCCC2)cc1 (stereo not drawn),-24,-10,24,16,6,-5,nt
Cc1ccc(C2=N/C(=C\c3cccs3)C(=O)N2Nc2ccccc2)cc1,-47,1,16,40,29,-1,nt
CCc1ccc(OCC(=O)N2CCN(c3ccccn3)CC2)c(Br)c1,-13,-5,26,53*,37,15,38
O=C(CC1CCCCC1)NCc1ccccc1Cl,-12,4,-1,11,3,-23,nt
CCc1sc(C(=O)Nc2nccs2)cc1C,-4,59*,6,54*,25,12,58*
CCCCCOC(=O)Cc1c(C)nc(-c2ccccc2)[nH]c1=O,0,0,20,54*,31,3,52*
CC1Oc2cc3oc4c(O)c(O)ccc4c(=O)c3c(O)c2C1(C)C (stereo not drawn),104*,53*,17,69*,34,97*,70*
COc1cc2c(c(OC)c1OC)C(c1ccccc1C)CC(=O)O2 (stereo not drawn),5,nt,5,55*,3,nt,21
Cc1cccc(NS(=O)(=O)c2cccc(C(=O)NCC3(N4CCOCC4)CCCCC3)c2)c1,-1,nt,nt,nt,nt,nt,nt
CCOC(=O)NNc1ccc2nonc2c1[N+](=O)[O-],-5,11,31,56*,20,15,69*
Cc1ccc(S(=O)(=O)N2[C@@H](c3ccc(C(C)(C)C)cc3)C(C(=O)O)=CC[C@H]2c2cccc(Cl)c2)cc1,-6,nt,20,53*,19,nt,44*
Cc1cccc(C(=O)Nc2ccc(NC(=O)CN3CCOCC3)cc2)c1,-1,-4,1,4,-16,-10,nt
NC(=S)NN=C1c2ccccc2-c2ccccc21,-18,4,40,57*,36,2,46*
Cc1ccc2nc(N3C(=O)CNC3=S)sc2c1,9,89*,29,64*,22,10,66*
Cc1c(C)c2cc(Cl)c(OCC(=O)N3CCN(c4ccc(F)cc4)CC3)cc2oc1=O,-6,-1,-4,1,4,0,nt

# Source: PubChem BioAssay
